From PubChem BioAssay (NCI)
Compounds without any hit were thinned out: in the full panel of roughly 83,000, 20% have a hit.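 Activity criterion: percent growth below 10, measured after cells in 96-well plates were exposed to a single compound concentration for 48 hours.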 Activity calls are given as the source filed them.

Tests used:
Experiment in all cases: NCI-60 one-dose screen, 48 h (100 = growth as untreated, 0 = no growth, -100 = all killed)
Conditions in all cases: 10 µM
[1] = test system: NCI-H23 lung
[2] = test system: NCI-H226 lung
[3] = test system: NCI-H460 lung
[4] = test system: HOP-92 NSCLC
[5] = test system: A549/ATCC NSCLC
[6] = test system: 786-0 renal
[7] = test system: COLO 205 colon
[8] = test system: DU-145 prostate
[9] = test system: MALME-3M melanoma
[10] = test system: MDA-MB-231 breast
[11] = test system: RXF 393 renal
[12] = test system: SF-268 CNS
[13] = test system: SF-295 CNS
[14] = test system: SF-539 CNS
[15] = test system: UACC-257 melanoma
[16] = test system: M14 melanoma
[17] = test system: K-562 leukemia
[18] = test system: NCI-H522 lung

Measured: growth

Cc1nc2n(c(=O)c1CCN1CCC(c3noc4cc(F)ccc34)CC1)CCC[C@@H]2O
inactive: [1] 92.1% | [2] 99.6% | [3] 105% | [4] 97.9% | [5] 99.3% | [6] 107% | [7] 96.7% | [8] 105% | [9] 89.6% | [10] 90.5% | [11] 108% | [12] 102% | [13] 87% | [14] 98.5% | [15] 96.2% | [16] 104%

COC1=CC(=O)OC(c2ccc(OC)cc2)C1 (stereo unspecified)
inactive: [1] 89.2% | [2] 110% | [3] 109% | [4] 98.1% | [6] 109% | [7] 108% | [8] 113% | [17] 130% | [10] 100% | [11] 113% | [12] 96.5% | [13] 91.7% | [14] 104% | [15] 104% | [16] 122%

O=S(=O)(Oc1ccc(-c2ccc3sccc3c2)cc1)c1ccc(F)cc1
inactive: [1] 87.6% | [2] 94.5% | [3] 103% | [4] 105% | [5] 94% | [6] 96.3% | [7] 111% | [8] 104% | [17] 78.7% | [9] 106% | [10] 108% | [11] 110% | [12] 108% | [13] 96.4% | [14] 110% | [15] 106% | [16] 113%

OC[C@H]1OC([S-])[C@H](O)[C@@H](O)[C@@H]1O.[Au+] (stereo partly specified)
inactive: [1] 77.2% | [2] 103% | [3] 110% | [4] 75.6% | [5] 95.7% | [6] 87.3% | [7] 114% | [8] 111% | [9] 137% | [10] 70% | [11] 93.2% | [12] 88.2% | [13] 113% | [14] 84.3% | [15] 90%

CCC1NC(=O)c2cc(S(N)(=O)=O)c(Cl)cc2N1 (stereo unspecified)
inactive: [1] 108% | [2] 102% | [3] 114% | [4] 91.2% | [5] 104% | [6] 116% | [7] 109% | [8] 124% | [9] 118% | [10] 109% | [11] 115% | [12] 115% | [13] 93% | [14] 115% | [15] 104% | [16] 110%

Clc1nc2ccccc2cc1Cn1nnc(Cc2ccccc2)n1
inactive: [1] 45.6% | [2] 58.2% | [3] 74.3% | [18] 42.1% | [5] 53.9% | [6] 72.9% | [7] 82.7% | [8] 75.2% | [17] 55.2% | [9] 65.6% | [10] 53.1% | [11] 83.9% | [12] 65.7% | [13] 47.6% | [14] 81.2%

O=C1CCn2c1c(O)c1ccccc1c2=O
inactive: [1] 99.5% | [2] 101% | [3] 105% | [4] 95.4% | [18] 112% | [6] 105% | [7] 123% | [8] 114% | [17] 130% | [9] 124% | [10] 115% | [11] 111% | [12] 114% | [13] 97.2% | [14] 113% | [15] 99.8% | [16] 107%

COc1ccc2nc3cc(Cl)ccc3c(Nc3cc(CN4CCCC4)c(O)c(CN4CCCC4)c3)c2n1
active: [1] -29.4% | [2] -32.1% | [3] 4.16% | [4] -16.4% | [5] 9.53% | [6] 0.406% | [7] -48.5% | [9] -73.6% | [10] -21.6% | [11] -68.9% | [12] -25.1% | [13] -26.8% | [14] -21.6% | [15] -87.3% | [16] -82.5%
inactive: [8] 18.2%

CO[C@H]1CC(O[C@@H]2/C(C)=C/C[C@@H]3C[C@@H](C[C@]4(C=C[C@H](C)[C@@H](C5CCCCC5)O4)O3)OC(=O)[C@@H]3C=C(C)[C@@H](O)[C@H]4OC/C(=C\C=C\[C@@H]2C)[C@]43O)O[C@@H](C)C1O[C@H]1C[C@H](OC)[C@@H](O)[C@H](C)O1 (stereo partly specified)
active: [1] -63.7% | [2] -85.8% | [3] -86.7% | [4] -82.9% | [5] -79.7% | [6] -80.3% | [7] -64.7% | [8] -98.4% | [9] -68.1% | [10] -81.1% | [11] -95.5% | [12] -81.5% | [13] -84.6% | [14] -72.3% | [15] -84% | [16] -88%

Cc1cc(C(C#N)c2ccc(Cl)cc2)c(Cl)cc1NC(=O)c1cc(I)cc(I)c1O (stereo unspecified)
inactive: [1] 10.4% | [2] 45.4% | [3] 24.1% | [5] 71.3% | [6] 20.8% | [7] 53.5% | [8] 72.7% | [9] 58.1% | [10] 46.6% | [11] 48.9% | [12] 33.7% | [14] 31.5% | [15] 71.3%
active: [4] -12.1% | [13] -20.9%

CCCCC(CC)CN=C(N)NC(N)=NCCCCCCN=C(N)NC(N)=NCC(CC)CCCC (stereo unspecified)
active: [1] -80% | [2] -63.1% | [3] -71.3% | [4] -53.9% | [5] -87.1% | [6] -31.2% | [7] -79.8% | [8] -98.1% | [9] -73% | [10] -84.6% | [11] -43.5% | [12] -82.8% | [13] -84.8% | [14] -76.9% | [15] -47.1% | [16] -65.1%

O=C(NCCNC(=O)c1ccc(F)cc1)Nc1ccc(-n2cc(-c3ccncc3)c(-c3ccc(Cl)c(O)c3)n2)cc1
active: [1] 6.86% | [3] -0.482% | [4] -19% | [18] -29.2% | [6] -11.1% | [7] -80.8% | [8] 2.26% | [17] 6.23% | [9] 3.35% | [10] -29.1% | [11] 3.36% | [12] 5.76% | [13] -59.1% | [14] -37.7% | [16] -44.4%
inactive: [2] 24.2% | [15] 24.1%

CCn1c(CSc2nc3ccccc3c(=O)n2CCc2ccccc2)n[nH]c1=S
inactive: [1] 65.6% | [2] 78.1% | [3] 96.5% | [4] 85.9% | [5] 84.6% | [6] 81.7% | [7] 105% | [8] 113% | [17] 71.6% | [9] 97.2% | [10] 82.8% | [11] 85.2% | [12] 98.4% | [14] 99.8% | [15] 88.5% | [16] 88.8%

CC(=O)O[C@@]12CO[C@@H]1C[C@H](O)[C@@]1(C)C(=O)[C@H](O)C3=C(C)[C@@H](OC(=O)[C@H](O)[C@@H](NC(=O)OC(C)(C)C)c4ccccc4)C[C@@](O)([C@@H](OC(=O)c4ccccc4)C12)C3(C)C (stereo partly specified)
inactive: [1] 31.8% | [2] 61.5% | [3] 12.1% | [4] 56.3% | [5] 38.8% | [6] 54% | [9] 76.5% | [10] 45.5% | [11] 23.7% | [12] 51.8% | [14] 23% | [15] 74% | [16] 36%
active: [7] 0.921% | [8] -10.4% | [13] -23%

C#C[C@]1(O)CCC2C3CCc4cc(OC5CCCC5)ccc4C3CC[C@@]21C (stereo partly specified)
inactive: [1] 76.6% | [2] 91.6% | [3] 49.8% | [4] 99.6% | [5] 65.9% | [6] 73.5% | [7] 49.3% | [8] 89% | [9] 121% | [10] 50.6% | [11] 97.7% | [12] 71.3% | [13] 77.2% | [14] 101% | [15] 92.6% | [16] 80.2%

Cc1cc(CC(C)CC(C)(C)C)n(O)c(=O)c1 (stereo unspecified) (tested in a mixture with another compound)
active: [3] 3.41% | [9] 8.49% | [13] 6.87% | [14] 6.73% | [15] -1.79% | [16] -35.9%
inactive: [1] 14.6% | [2] 14.1% | [4] 73.6% | [6] 29% | [7] 95.5% | [8] 19.5% | [10] 38.3% | [11] 42.1% | [12] 14.4%

COc1ccc(-c2nn(-c3cccc(Cl)c3)cc2-c2cc(-c3ccccc3)nc(N)n2)cc1
inactive: [1] 42.2% | [2] 69.3% | [3] 31.6% | [4] 69.2% | [5] 61.1% | [6] 60.1% | [7] 35.8% | [8] 95.1% | [9] 52.1% | [10] 35.1% | [11] 56.2% | [12] 65.7% | [13] 55% | [14] 89% | [15] 81.1%
active: [17] -3.82%

O=C1Cc2cc(CCN3CCN(c4nsc5ccccc45)CC3)c(Cl)cc2N1
inactive: [1] 102% | [2] 99.5% | [3] 103% | [4] 64.9% | [5] 95.4% | [6] 106% | [7] 109% | [8] 95.4% | [9] 94.2% | [10] 89.5% | [11] 91.7% | [12] 92.9% | [13] 91.9% | [14] 105% | [15] 86.3% | [16] 105%
